Inconclusive results are not listed. Activity calls are given as the source filed them.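 Rule for the calls, unless noted: active = percent response above 42, roughly 3 SD of non-fluorescent test compounds; inactive = the rest.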

Assay [1] can be described thus: yeast TOR pathway RPL19A-GFP modulators, primary screen, cell-based, S. cerevisiae, multiplex flow cytometry (AID 1862; in the data active = percent of DMSO control GFP below about 86%;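 note: lower values mimic rapamycin by blocking the RPL19A rise seen in DMSO cells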). Conditions: S. cerevisiae RPL19A-GFP strain, flow cytometry fluorescence, 3 h; at 10 µM; stronger effect = lower value. (In general: In flow cytometry, cells or beads pass a laser one at a time.)
Assay [2] can be described thus: modulators of MEP2-GFP levels in yeast, primary screen, S. cerevisiae, multiplex flow cytometry (AID 1867;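 active = GFP response, as percent of the DMSO control, above the screen-wide mean plus 3 SD, about 139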;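 note: median GFP channel fluorescence of barcode-gated MEP2-GFP cells measured by flow cytometry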). As to conditions: S. cerevisiae MEP2-GFP strain, 3 h, at 10 µM, stronger effect = higher value, 100% means same as DMSO wells.
A short description of assay [3]: modulators of CIT2-GFP expression in yeast, primary screen, S. cerevisiae, GFP fusion, multiplex flow cytometry (AID 1870;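 active = percent response above a set limit, the screen-wide mean plus 3 SD, cut at about 130% in these data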;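 note: barcoded CIT2-GFP strain pooled with four other GFP strains with rapamycin as positive control; median GFP fluorescence per well over plate mean of DMSO wells so 100% = DMSO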). Conditions: 3 h, at 10 µM, stronger effect = higher value.
Assay [4] can be described thus: modulators of LAP4-GFP expression in yeast, primary screen, S. cerevisiae, multiplex flow cytometry (AID 1873;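 active = GFP signal, as percent of the solvent control, above the screen mean plus 3 SD, about 149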). As to conditions: 3 h, at 10 µM, stronger effect = higher value.
Assay [5] in a line: modulators of AGP1-GFP expression in yeast TOR pathway, primary screen, cell-based, multiplex flow cytometry, S. cerevisiae (AID 1887;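 active = GFP signal above the screen-wide mean plus 3 SD, that is over about 124.5% of the solvent control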;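 note: AGP1-GFP fusion strain of S. cerevisiae within a five-strain barcoded multiplex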). As to conditions: 3 h, at 10 µM, stronger effect = higher value.
The nature of assay [6]: inhibitors of CD8+ T cell-vesicle binding, pilot screen, LFA-1/ICAM-1 modulator project, MLPCN validation set, flow cytometry (AID 2523;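 active = response below a set limit, under 55% cells CD8-positive and vesicle-bound, and CD8 cells' 90th-percentile brightness under 279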;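 for vesicle binding response: mean PE anti-B7-1 fluorescence of CD8+ cells relative to row control; 100% = QL9-loaded vesicles with DMSO vehicle in the same plate row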). As to conditions: 2C mouse CD8+ T cells, at 7 µM, stronger effect = lower value; double positive events: measured here: CD8+/vesicle+ event percentage.
In assay [7] the target is Integrin beta-1 (Homo sapiens) + Integrin alpha-4 (Homo sapiens) (UniProt P13612+P05556). Put plainly: inhibition of HUTS-21 binding to VLA-4, pilot screen, VLA-4 allosteric modulator project, U937 cells, HUTS-21 mAb, flow cytometry, validation set (AID 2674;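 active = inhibition above 50%, about 3 SD of the validation set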;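 note: antibody binding induced by the VLA-4 ligand LDV present at three times its Kd; 0% = LDV ligand with antibody and no compound and 100% = antibody without LDV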). Conditions: HUTS-21 LIBS mAb binding, at 6.7 µM, stronger effect = higher value, binding induced by LDV ligand.
Chain of Integrin beta-1 (Homo sapiens) + Integrin alpha-4 (Homo sapiens) (P05556 whole entry, looked up): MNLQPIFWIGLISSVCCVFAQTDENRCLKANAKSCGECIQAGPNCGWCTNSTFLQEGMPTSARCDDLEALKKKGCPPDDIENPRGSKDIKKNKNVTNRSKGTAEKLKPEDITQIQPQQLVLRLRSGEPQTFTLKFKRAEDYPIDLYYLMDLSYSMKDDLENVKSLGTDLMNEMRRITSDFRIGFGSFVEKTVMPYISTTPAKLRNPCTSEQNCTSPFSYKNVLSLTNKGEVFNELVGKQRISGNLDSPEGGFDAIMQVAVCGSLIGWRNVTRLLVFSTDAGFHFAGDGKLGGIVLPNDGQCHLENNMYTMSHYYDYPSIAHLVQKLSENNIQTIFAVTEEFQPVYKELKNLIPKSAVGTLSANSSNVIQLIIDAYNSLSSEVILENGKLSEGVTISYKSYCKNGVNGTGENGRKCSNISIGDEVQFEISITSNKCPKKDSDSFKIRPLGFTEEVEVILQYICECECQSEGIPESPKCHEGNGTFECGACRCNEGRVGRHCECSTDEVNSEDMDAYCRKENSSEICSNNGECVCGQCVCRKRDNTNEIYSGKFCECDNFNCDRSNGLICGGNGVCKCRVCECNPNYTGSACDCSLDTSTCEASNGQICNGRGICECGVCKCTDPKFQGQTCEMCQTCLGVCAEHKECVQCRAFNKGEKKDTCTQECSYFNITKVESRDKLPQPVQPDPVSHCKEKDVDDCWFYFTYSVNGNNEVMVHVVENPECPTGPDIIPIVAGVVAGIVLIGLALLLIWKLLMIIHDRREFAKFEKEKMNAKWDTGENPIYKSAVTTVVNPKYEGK
Chain of Integrin beta-1 (Homo sapiens) + Integrin alpha-4 (Homo sapiens) (P13612 whole entry, looked up): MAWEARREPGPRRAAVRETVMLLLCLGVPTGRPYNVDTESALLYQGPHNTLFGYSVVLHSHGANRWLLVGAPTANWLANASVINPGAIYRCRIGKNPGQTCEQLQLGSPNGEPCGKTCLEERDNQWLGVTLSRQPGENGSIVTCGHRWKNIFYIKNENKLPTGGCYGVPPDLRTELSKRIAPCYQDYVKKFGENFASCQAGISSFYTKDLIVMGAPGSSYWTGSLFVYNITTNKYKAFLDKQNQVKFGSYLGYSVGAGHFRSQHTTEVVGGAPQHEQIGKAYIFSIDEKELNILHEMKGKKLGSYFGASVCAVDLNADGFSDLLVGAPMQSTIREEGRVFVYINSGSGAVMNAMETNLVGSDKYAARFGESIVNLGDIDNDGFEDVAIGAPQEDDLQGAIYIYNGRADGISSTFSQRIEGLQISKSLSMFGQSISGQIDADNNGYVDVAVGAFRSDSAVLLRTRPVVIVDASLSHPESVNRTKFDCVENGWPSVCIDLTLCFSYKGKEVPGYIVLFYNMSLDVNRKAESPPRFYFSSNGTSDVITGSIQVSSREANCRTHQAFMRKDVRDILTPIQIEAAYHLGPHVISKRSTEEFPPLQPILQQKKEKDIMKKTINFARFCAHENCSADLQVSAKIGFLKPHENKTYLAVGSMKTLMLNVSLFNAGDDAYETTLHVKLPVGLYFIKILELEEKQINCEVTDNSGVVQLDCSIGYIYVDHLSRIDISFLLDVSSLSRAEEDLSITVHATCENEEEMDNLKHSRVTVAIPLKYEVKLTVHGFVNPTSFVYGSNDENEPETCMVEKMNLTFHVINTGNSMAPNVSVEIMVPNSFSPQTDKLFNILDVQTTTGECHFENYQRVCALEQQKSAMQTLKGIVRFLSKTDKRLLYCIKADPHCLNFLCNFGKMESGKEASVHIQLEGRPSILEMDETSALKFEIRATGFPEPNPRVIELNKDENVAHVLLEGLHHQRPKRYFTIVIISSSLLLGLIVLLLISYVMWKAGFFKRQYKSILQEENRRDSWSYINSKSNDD
Assay [8] in a line: superoxide lowering in aged yeast cells, pilot screen, validation compound set (AID 2706;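 active = superoxide response below 65% of plate, a cut near 3 SD across the whole screen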;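 note: yeast exposed to compound for one week at 30 degrees C before staining; 100% = mean of all compound wells on the same plate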). Conditions: S. cerevisiae aging, superoxide DHE fluorescence; at 10 µM; stronger effect = lower value.
In assay [9] the target is Beta-adrenergic receptor kinase 1 (Homo sapiens) (UniProt P25098). Put plainly: GRK2 binders displacing RNA aptamer, biochemical, validation, human GRK2, bead flow cytometry (AID 488806;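 active = aptamer binding inhibition above 30%, about 3 SD of noise from non-fluorescent compounds; inactive = inhibition at or below 30%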). Conditions: bead-bound GRK2, FAM-aptamer displacement, at 10 µM, stronger effect = higher value.
Chain of Beta-adrenergic receptor kinase 1 (Homo sapiens) (P25098 whole entry, looked up): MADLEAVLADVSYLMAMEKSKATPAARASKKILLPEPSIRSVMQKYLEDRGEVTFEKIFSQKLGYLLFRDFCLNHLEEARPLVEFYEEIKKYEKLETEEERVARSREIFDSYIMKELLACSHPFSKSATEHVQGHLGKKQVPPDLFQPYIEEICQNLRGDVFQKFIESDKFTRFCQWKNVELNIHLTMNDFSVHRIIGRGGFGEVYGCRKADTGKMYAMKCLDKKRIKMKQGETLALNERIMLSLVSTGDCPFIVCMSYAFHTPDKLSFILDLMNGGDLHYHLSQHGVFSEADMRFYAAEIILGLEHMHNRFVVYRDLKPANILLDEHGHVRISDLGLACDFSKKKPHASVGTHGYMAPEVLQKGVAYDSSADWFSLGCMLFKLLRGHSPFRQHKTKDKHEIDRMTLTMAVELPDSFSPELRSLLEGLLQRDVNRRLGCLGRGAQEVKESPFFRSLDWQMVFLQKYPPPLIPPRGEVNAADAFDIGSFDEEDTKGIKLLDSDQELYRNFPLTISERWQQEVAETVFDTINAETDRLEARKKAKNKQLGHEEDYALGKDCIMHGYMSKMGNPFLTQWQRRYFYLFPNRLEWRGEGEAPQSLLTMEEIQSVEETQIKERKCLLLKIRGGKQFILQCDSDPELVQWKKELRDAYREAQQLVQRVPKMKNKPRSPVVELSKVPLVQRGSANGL
Assay [10] concerns the target Beta-2 adrenergic receptor (Homo sapiens) (UniProt P07550). Put plainly: beta2AR agonists driving receptor internalization, pilot screen, cell-based, FAP fluorogen, flow cytometry, validation set (AID 504459).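 Note: agonist-driven loss of surface beta2AR via internalization measured by FAP dye flow cytometry.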 As to conditions: Am2.2-beta2AR cells, FAP surface receptor flow cytometry; at 10 µM; stronger effect = higher value.
For assay [11], the target named is AP-2 complex subunit beta (Homo sapiens) (UniProt P63010). Put plainly: inhibitors of arrestin peptide binding to AP2, pilot screen, biochemical, validation set, GST-AP2 beads, flow cytometry (AID 504541;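 active = inhibition above 54%, about 3 SD of non-fluorescent compounds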;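 note: AP2 carries R879A mutation and is captured from E. coli lysate; bead-bound FITC arrestin peptide fluorescence measuring arrestin peptide binding to AP2; 0% = DMSO wells and 100% = excess unlabeled arrestin peptide control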). Conditions: FITC arrestin peptide, at 10 µM, stronger effect = higher value, AP2 beta2 appendage fragment, R879A mutant.
Chain of AP-2 complex subunit beta (Homo sapiens) (P63010 whole entry, looked up, the tested form may be a part, one chain of several): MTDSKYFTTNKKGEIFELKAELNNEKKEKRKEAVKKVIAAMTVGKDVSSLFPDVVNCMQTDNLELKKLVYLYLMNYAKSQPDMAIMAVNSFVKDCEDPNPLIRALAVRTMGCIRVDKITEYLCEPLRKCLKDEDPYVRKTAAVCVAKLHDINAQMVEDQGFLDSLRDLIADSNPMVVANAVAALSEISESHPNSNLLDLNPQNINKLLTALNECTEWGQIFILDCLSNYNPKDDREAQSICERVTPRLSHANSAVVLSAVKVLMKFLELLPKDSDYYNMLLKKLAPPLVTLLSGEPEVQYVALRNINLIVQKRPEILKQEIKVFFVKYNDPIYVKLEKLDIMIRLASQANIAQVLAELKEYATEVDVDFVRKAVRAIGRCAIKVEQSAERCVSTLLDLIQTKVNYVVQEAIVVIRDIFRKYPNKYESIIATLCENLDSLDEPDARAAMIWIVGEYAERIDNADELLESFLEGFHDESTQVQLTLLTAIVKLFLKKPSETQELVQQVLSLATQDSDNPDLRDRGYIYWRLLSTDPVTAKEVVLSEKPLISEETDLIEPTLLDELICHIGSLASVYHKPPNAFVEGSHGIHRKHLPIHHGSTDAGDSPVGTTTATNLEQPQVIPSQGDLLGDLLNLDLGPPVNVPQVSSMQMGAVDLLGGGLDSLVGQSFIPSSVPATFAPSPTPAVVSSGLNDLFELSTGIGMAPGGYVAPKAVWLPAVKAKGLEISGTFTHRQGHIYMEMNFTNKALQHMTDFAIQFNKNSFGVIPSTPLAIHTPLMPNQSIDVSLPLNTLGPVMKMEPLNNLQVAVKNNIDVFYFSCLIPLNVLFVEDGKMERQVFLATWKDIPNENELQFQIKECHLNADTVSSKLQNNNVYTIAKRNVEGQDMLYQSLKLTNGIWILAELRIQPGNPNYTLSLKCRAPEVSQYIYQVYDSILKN
A short description of assay [12]: yeast V-ATPase proton transport modulators, S. cerevisiae, pHLuorin, HTS validation (AID 504600; in the data active = response above about 15%;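 note: plate controls were DMSO for no effect and reference compound for full effect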). As to conditions: S. cerevisiae pHLuorin cytosolic pH, at 10 µM, stronger effect = higher value.
The subject of assay [13] is anti-desmoglein-3 scFv antibody binding to human DSG3. Put plainly: inhibitors of anti-DSG3 scFv binding to DSG3, pilot screen, biochemical, validation compound set, bead-based, flow cytometry (AID 588368;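 active = binding below the plate cutoff, the plate median minus 3 SD, with a reading above zero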;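 note: signal is the median channel fluorescence of bead-bound GFP antibody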). As to conditions: Protein G beads, DSG3-Fc, scFv-GFP binding, at 10 µM, stronger effect = lower value.
Assay [14] in a line: inhibitors of fungal efflux pumps CDR1, CDR2, MDR1, pilot screen, validation compound set, multiplex, phenotypic (AID 588506;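 active = efflux inhibition above 0.42, the validation set average plus 4 SD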;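 note: Nile Red retained in cells so higher fluorescence means more efflux inhibition; 0 = negative control wells and 1 = enniatin B 25 µM full block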). As to conditions: S. cerevisiae pump-expressing triplex, Nile Red efflux flow cytometry; at 10 µM; stronger effect = higher value; the pumps come from Candida albicans.
Assay [15] addresses ATP-binding cassette sub-family B member 6 (Homo sapiens) (UniProt Q9NP58). The experiment in a line: ABCB6 transporter inhibitors, pilot screen, K562-ABCB6 cells, flow cytometry, validation set (AID 588550;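 active = inhibition above the screen-wide mean plus 3 SD, about 51%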;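 note: 0% = DMSO wells and 100% = benzethonium chloride 70 µM positive control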). Conditions: K562-ABCB6 porphyrin accumulation, 1 h, at 10 µM, stronger effect = higher value.
Assay [16] in a line: promoters of myeloid differentiation in arrested cells, primary screen, cell-based, GFP/MAC1 double positive, flow cytometry, validation set (AID 588685;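 active = differentiation response of at least 50%, scaled between solvent and reference control, from cells with both markers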;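 note: compound exposure lasts four days before antibody staining and flow analysis; 0% = DMSO wells and 100% = 5 µM fulvestrant positive control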). As to conditions: ER-HoxA9 marrow cells, stronger effect = higher value, normalized: vehicle 0, fulvestrant 100.

Chain of ATP-binding cassette sub-family B member 6 (Homo sapiens) (Q9NP58 whole entry, looked up): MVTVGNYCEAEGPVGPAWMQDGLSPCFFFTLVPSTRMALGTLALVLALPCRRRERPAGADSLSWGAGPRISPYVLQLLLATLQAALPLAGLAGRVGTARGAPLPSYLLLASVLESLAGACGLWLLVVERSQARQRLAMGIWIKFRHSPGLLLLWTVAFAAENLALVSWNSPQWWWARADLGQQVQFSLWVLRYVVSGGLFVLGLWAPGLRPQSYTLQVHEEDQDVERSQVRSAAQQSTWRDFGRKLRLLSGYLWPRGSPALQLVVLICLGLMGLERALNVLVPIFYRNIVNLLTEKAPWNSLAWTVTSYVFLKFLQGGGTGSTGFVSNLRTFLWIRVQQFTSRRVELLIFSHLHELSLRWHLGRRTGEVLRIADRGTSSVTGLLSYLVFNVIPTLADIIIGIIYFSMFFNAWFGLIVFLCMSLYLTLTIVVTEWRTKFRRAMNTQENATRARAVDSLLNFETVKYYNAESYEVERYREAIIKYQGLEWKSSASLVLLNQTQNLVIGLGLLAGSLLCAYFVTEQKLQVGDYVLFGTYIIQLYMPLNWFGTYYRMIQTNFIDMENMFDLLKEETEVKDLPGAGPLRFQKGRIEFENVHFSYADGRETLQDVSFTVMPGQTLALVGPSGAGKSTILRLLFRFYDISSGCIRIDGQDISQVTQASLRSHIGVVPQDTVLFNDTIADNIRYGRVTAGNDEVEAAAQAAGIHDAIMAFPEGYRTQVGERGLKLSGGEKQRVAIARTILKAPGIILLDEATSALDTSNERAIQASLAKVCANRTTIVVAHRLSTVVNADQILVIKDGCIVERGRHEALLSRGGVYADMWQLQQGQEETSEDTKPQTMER
Chain of Beta-2 adrenergic receptor (Homo sapiens) (P07550 whole entry, looked up): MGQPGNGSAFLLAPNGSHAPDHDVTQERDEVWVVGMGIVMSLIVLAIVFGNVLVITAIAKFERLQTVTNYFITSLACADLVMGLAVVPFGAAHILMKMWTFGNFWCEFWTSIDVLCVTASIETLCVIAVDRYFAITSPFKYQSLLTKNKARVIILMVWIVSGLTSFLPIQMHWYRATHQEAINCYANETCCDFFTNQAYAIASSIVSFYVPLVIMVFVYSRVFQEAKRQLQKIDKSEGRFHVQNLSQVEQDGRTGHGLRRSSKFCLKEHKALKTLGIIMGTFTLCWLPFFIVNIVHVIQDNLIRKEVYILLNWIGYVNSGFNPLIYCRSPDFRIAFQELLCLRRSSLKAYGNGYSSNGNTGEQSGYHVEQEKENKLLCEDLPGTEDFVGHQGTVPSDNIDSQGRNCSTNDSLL

On to `CC(=O)Nc1c(I)c(NC(C)=O)c(I)c(C(=O)O)c1I`, for which the percent of DMSO control GFP in assay [1] is 89.3% (inactive). The GFP response vs DMSO is 123% (inactive) in assay [2] and 78.1% (inactive) in assay [4]. For the same compound, in assay [3], the percent response of DMSO control is 104% (inactive). Besides, the GFP response, % of DMSO in assay [5] is 94% (inactive). The same compound had a double positive events in assay [6] of 58.9%. Further, the vesicle binding response in assay [6] was 171% (inactive). In addition, the figures for the inhibition in [7], in assay [11] and in assay [15] were 10.3% (inactive), 2.48% (inactive) and 9% (inactive), respectively. The superoxide response (% of plate) in assay [8] is 103% (inactive). For the same compound, the aptamer binding inhibition in [9] was -1% (inactive). Also, the response in assay [10] is -8.3% (inactive); in assay [12], 1.06% (inactive). Further, in assay [13], the binding (% of control) was 95% (inactive). Moreover, in [14], the efflux inhibition (fraction of control) is 0.12 (inactive). Further, the differentiation response in assay [16] is 2.46% (inactive).

Take `O=C(COc1cc(O)c2c(=O)c3ccccc3oc2c1)OCc1ccccc1`: the percent of DMSO control GFP in assay [1] is 101% (inactive). The GFP response vs DMSO is 104% (inactive) in [2] and 85.5% (inactive) in assay [4]. Moreover, the percent response of DMSO control in [3] was 109% (inactive). Further, in [5], the GFP response, % of DMSO is 97.6% (inactive). The compound also returned a double positive events in assay [6] of 61%. Moreover, the vesicle binding response in assay [6] was 152% (inactive). In addition, the inhibition (usually the relative decrease from the control value, in per cent) is -3.57% (inactive) in assay [7], -5.28% (inactive) in [11] and 0% (inactive) in assay [15]. Besides, the superoxide response (% of plate) in [8] is 101% (inactive). Moreover, the aptamer binding inhibition in assay [9] was -2% (inactive). Besides, the response in assay [10] was -4.65% (inactive); in assay [12], 4.03% (inactive). The binding (% of control) in assay [13] was 93.3% (inactive). Further, in assay [14], the efflux inhibition (fraction of control) was -0.01 (inactive). Moreover, the differentiation response in [16] was 12.9% (inactive).

`COc1ccc(S(N)(=O)=O)cc1C(N)=O`: the percent of DMSO control GFP in [1] is 100% (inactive). Further, the GFP response vs DMSO was 105% (inactive) in [2] and 101% (inactive) in [4]. The percent response of DMSO control in [3] is 97.8% (inactive). Besides, the GFP response, % of DMSO in [5] was 97% (inactive). The compound further registered a double positive events in assay [6] of 62%. Moreover, the vesicle binding response in [6] is 195% (inactive). Further, the inhibition in assay [7] is -0.45% (inactive); in assay [11], 13.4% (inactive); in assay [15] it was 11% (inactive). Further, in assay [8], the superoxide response (% of plate) is 106% (inactive). For the same compound, in assay [9], the aptamer binding inhibition is 0% (inactive). For the same compound, the response in assay [10] is 1.47% (inactive); in assay [12] it was -1.59% (inactive). Also, in [13], the binding (% of control) was 91.1% (inactive). Besides, in [14], the efflux inhibition (fraction of control) was 0.02 (inactive). The differentiation response in assay [16] is -4.64% (inactive).

Consider `Cc1csc(N)n1`, for which the percent of DMSO control GFP in [1] is 101% (inactive). Besides, the values for the GFP response vs DMSO in [2] and in assay [4] were 105% (inactive) and 86.9% (inactive), respectively. In assay [3], the percent response of DMSO control was 114% (inactive). Further, the GFP response, % of DMSO in assay [5] was 101% (inactive). Moreover, the double positive events in assay [6] amounted to 69.2%. Also, in assay [6], the vesicle binding response was 201% (inactive). Besides, the inhibition in assay [7] was -7.12% (inactive); in assay [11] it was 5.92% (inactive); in assay [15], 12% (inactive). For the same compound, the superoxide response (% of plate) in assay [8] is 87% (inactive). Further, the aptamer binding inhibition in assay [9] was -1% (inactive). Moreover, the response was 4.23% (inactive) in assay [10] and -1.8% (inactive) in assay [12]. Further, the binding (% of control) in assay [13] was 105% (inactive). In addition, the efflux inhibition (fraction of control) in assay [14] is -0.31 (inactive). In addition, the differentiation response in assay [16] was 9.01% (inactive).

As for `Cn1c(=O)[nH]c2nnc(-c3ccc(Cl)c(Cl)c3)nc2c1=O`, the percent of DMSO control GFP in [1] was 103% (inactive). The GFP response vs DMSO is 102% (inactive) in [2] and 98% (inactive) in assay [4]. Also, the percent response of DMSO control in [3] is 105% (inactive). Also, in assay [5], the GFP response, % of DMSO was 104% (inactive). Further, the double positive events in assay [6] amounted to 61.9%. For the same compound, the vesicle binding response in assay [6] was 133% (inactive). Further, the inhibition in assay [7] is 2.93% (inactive); in assay [11] it was 5.98% (inactive); in [15] it was -7% (inactive). In addition, the superoxide response (% of plate) in [8] was 73.3% (inactive). Moreover, the aptamer binding inhibition in assay [9] is 9% (inactive). For the same compound, the response in assay [10] was 9.11% (inactive); in assay [12], 0.72% (inactive). For the same compound, the binding (% of control) in assay [13] is 101% (inactive). Also, in assay [14], the efflux inhibition (fraction of control) is -0.21 (inactive). Moreover, in assay [16], the differentiation response was -13.3% (inactive).

Values taken from PubChem BioAssay.
